# Assay results from PubChem BioAssay (Tox21).
# Unmarked numbers belong to inactive results. Records with an inconclusive call do not appear. A call without a number means that no potency is given here. Calls of active or inactive are those of the source. Unless noted, calls come from the whole dose curve; as a rule, active = well fitted curve in the direction sought with a large enough effect in the repeat runs; inconclusive = weak or mixed curves; inactive = no such curve, though single readings can be large; an effect the other way counts as inactive or inconclusive.
# Key:
# [1] = qHTS assay for small molecules that induce genotoxicity in human embryonic kidney cells expressing luciferase-tagged ATAD5 (AID 651632); note: nearly all actives have a fitted effect of over 15% in size
# Summary of the method: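 Concentration-response screen for ATAD5 upregulation in HEK293T luciferase reporter cells; 16 hr treatment at 37C, then luminescence after 30 min with Amplite at room temperature.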
# [2] = qHTS assay for small molecule agonists of the p53 signaling pathway - cell viability (AID 651633; calls by dose curve;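 note: p53RE-bla HCT reporter cells with a stable beta-lactamase p53 reporter; series mostly up to about 83 µM; nearly all actives have a fitted effect of over 30% in size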)
# Summary of the method: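 p53RE-bla cells were treated with compound for 16 hours at 37 C. Cytotoxicity was then measured as CellTiter-Glo luminescence after 30 min at room temperature.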
# [3] = qHTS assay for small molecules that induce genotoxicity in human embryonic kidney cells expressing luciferase-tagged ATAD5 - cell viability (AID 651634; calls by dose curve; note: nearly all actives have a fitted effect of over 25% in size)
# Summary of the method: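 15.5 hr compound or vehicle exposure of HEK293T cells expressing luciferase-tagged ATAD5 at 37C; live-cell protease activity is read by fluorescence after 30 min of CellTiter-Fluor.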
# [4] = qHTS assay for small molecule disruptors of the mitochondrial membrane potential - cell viability (AID 720634; calls by dose curve;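 note: human HepG2 liver cancer cells; series mostly up to about 83 µM; nearly all actives have a fitted effect of over 20% in size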)
# Summary of the method: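 In this qHTS format, HepG2 cells plated overnight were pinned with compound, incubated 1 hr, and assayed for ATP luminescence with CellTiter-Glo after m-MPI dye addition.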
# [5] = qHTS assay to test for compound auto fluorescence at 590 nm (red) in HepG2 cells (AID 720674)
# Summary of the method: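 Seeding: 2,000 HepG2 cells/well, MEM/10% FBS, overnight 37 C. Dosing: compound vs DMSO. Incubation: 1 hr, 37 C, 5% CO2. Read: fluorescence 540 ex/590 em, Rose Bengal sodium as red reference.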
# [6] = qHTS assay to test for compound auto fluorescence at 460 nm (blue) in HEK293 cells (AID 720678); note: potency is the fitted concentration of half-maximal effect
# Summary of the method: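 Blue read-out at excitation 405 nm and emission 460 nm follows overnight compound exposure of HEK293 cells at 37C in 5% CO2. Activity is given as auto fluorescence equivalency to triamterene.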
# [7] = qHTS assay to test for compound auto fluorescence at 535 nm (green) in HEK293 cells (AID 720680)
# [8] = qHTS assay to test for compound auto fluorescence at 535 nm (green) in HEK293 cell free culture (AID 720682)
# Summary of the method: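 Intrinsic compound fluorescence is measured in culture medium containing 10% FBS, with excitation at 485 nm and detection at 535 nm, referenced to fluorescein.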
# [9] = qHTS assay to test for compound auto fluorescence at 590 nm (red) in HEK293 cell free culture (AID 720683)
# Summary of the method: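 Cell-free wells of DMEM with 10% FBS received compound, and intrinsic fluorescence was read at excitation/emission 540/590 nm. Values expressed as equivalence to Rose Bengal sodium.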
# [10] = qHTS assay to test for compound auto fluorescence at 460 nm (blue) in HepG2 cell free culture (AID 720685); note: potency is the fitted concentration of half-maximal effect
# Summary of the method: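 Cell-free plates of MEM plus 10% FBS received 23 nL compound or DMSO vehicle; blue-channel (405/460 nm) intensity scored against triamterene as reference fluorophore.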
# [11] = qHTS assay to test for compound auto fluorescence at 460 nm (blue) in HepG2 cells (AID 720687); note: potency is the fitted concentration of half-maximal effect
# Summary of the method: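 HepG2 cells in MEM with 10% FBS, attached overnight at 37 C, were exposed to compound or DMSO for 1 hr at 37 C, 5% CO2. Blue fluorescence was read at 405/460 nm, with triamterene as reference fluorophore.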
# [12] = qHTS assay for identifying genotoxic compounds that show differential cytotoxicity against isogenic chicken DT40 cell lines with known DNA damage response pathways - wild type cell line (AID 743012); note: nearly all actives have a fitted effect of over 60% in size; note: potency is the fitted concentration of half-maximal effect
# Summary of the method: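 Endpoint: CellTiter-Glo luminescence, 30 min RT. Cells: wild type DT40, 300/well. Exposure: compounds in DMSO, 40 h, 37 C/5% CO2, after ~0.5 h pre-incubation.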
# [13] = qHTS assay to identify small molecule antagonists of the androgen receptor (AR) signaling pathway - cell viability counter screen (AID 743033; note: nearly all actives have a fitted effect of over 45% in size)
# [14] = system: thyroid hormone receptor (rat, GH3 cells); assay: qHTS assay to identify small molecule agonists of the thyroid receptor (TR) signaling pathway (AID 743066; calls by dose curve)
# [15] = qHTS assay to identify small molecule antagonists of the estrogen receptor alpha (ER-alpha) signaling pathway - cell viability counter screen (AID 743074; calls by dose curve;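 note: HEK293 cells carrying ER-alpha-UAS-bla reporter stimulated with 17beta-estradiol; nearly all actives have a fitted effect of over 45% in size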)
# [16] = qHTS assay to identify small molecule antagonists of the estrogen receptor alpha (ER-alpha) signaling pathway using the BG1 cell line - cell viability counter screen (AID 743081);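 note: compound given together with 17beta-estradiol as the ER stimulus; series mostly up to about 70 µM; nearly all actives have a fitted effect of over 45% in size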
# Aromatase (Homo sapiens) = Aromatase (Homo sapiens) (UniProt P11511); assay: qHTS assay to identify aromatase inhibitors (AID 743083); note: nearly all actives have a fitted effect of over 55% in size; note: potency is the fitted concentration of half-maximal effect
# Aromatase (Homo sapiens), sequence (P11511 whole entry, looked up): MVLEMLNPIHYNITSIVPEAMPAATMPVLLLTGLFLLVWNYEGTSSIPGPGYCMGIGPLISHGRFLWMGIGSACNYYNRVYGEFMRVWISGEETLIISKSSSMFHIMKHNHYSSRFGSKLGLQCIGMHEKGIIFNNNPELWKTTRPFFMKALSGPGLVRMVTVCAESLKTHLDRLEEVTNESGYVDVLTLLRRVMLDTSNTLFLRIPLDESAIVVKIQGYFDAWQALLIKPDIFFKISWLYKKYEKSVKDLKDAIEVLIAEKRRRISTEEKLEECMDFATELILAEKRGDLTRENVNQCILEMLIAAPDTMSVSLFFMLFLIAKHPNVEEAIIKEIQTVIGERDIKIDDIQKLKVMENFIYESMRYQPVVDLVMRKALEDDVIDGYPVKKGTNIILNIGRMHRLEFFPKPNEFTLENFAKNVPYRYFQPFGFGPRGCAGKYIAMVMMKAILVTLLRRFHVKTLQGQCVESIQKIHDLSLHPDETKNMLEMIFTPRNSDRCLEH
# [17] = qHTS assay to identify aromatase inhibitors - cell viability counter screen (AID 743084);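 note: cells stimulated with testosterone during compound exposure; nearly all actives have a fitted effect of over 55% in size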
# [18] = qHTS assay to identify small molecule that activate the aryl hydrocarbon receptor (AhR) signaling pathway - cell viability counter screen (AID 743086); note: nearly all actives have a fitted effect of over 45% in size; note: potency is the fitted concentration of half-maximal effect
# Summary of the method: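 HepG2-AhR-luc (HG2L7.5c1) cells, 4000/well, treated 24 h at 37 C with compound; viability measured as CellTiter-Fluor fluorescence after 30 min in the same wells as the luciferase read.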
# [19] = qHTS assay to identify small molecule phospholipidosis (PLD) inducers (AID 1259344; active = well fitted curve in the direction sought with a large enough effect; an effect the other way counts as inactive or inconclusive)
# Summary of the method: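 Read-out is LipidTOX Red fluorescence (ex 595/em 615) imaged in HepG2 cells after 24 h compound exposure at 37 C, with Hoechst nuclear counterstain (ex 352/em 461) allowing per-cell normalisation.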
# Tags give direction and shape of the fitted curve or compound fluorescence and quenching.
compound,measurement,setting,value
C/C=C(\CC)C(=O)NC(N)=O,Potency,[1],inactive
same,Potency,[2],inactive
same,Potency,[3],inactive
same,Potency,[4],inactive
same,outcome,[5],inactive
same,Potency,[6],inactive
same,Potency,[7],inactive
same,Potency,[8],inactive
same,outcome,[9],inactive
same,Potency,[10],inactive
same,Potency,[11],inactive
same,Potency,[12],inactive
same,Potency,[13],inactive
same,Potency,[14],inactive
same,Potency,[15],inactive
same,Potency,[16],inactive
same,Potency,Aromatase (Homo sapiens),inactive
same,Potency,[17],inactive
same,Potency,[18],inactive
same,Potency,[19],inactive
O=c1ccc2cc(O[C@@H]3O[C@H](CO)[C@@H](O)[C@H](O)[C@H]3O)c(O)cc2o1,Potency,[1],inactive
same,Potency,[2],inactive
same,Potency,[4],inactive
same,outcome,[5],inactive
same,Potency,[6],10 µM [fluorescent] (active)
same,Potency,[7],inactive
same,Potency,[8],inactive
same,outcome,[9],inactive
same,Potency,[10],8.91 µM [fluorescent] (active)
same,Potency,[11],10 µM [fluorescent] (active)
same,Potency,[12],inactive
same,Potency,[13],inactive
same,Potency,[14],inactive
same,Potency,[15],inactive
same,Potency,Aromatase (Homo sapiens),inactive
same,Potency,[19],inactive
CN1[C@H]2CC[C@@H]1[C@@H](C(=O)O)[C@@H](OC(=O)c1ccccc1)C2,Potency,[1],inactive
same,Potency,[2],inactive
same,Potency,[3],inactive
same,Potency,[4],inactive
same,outcome,[5],inactive
same,Potency,[6],inactive
same,Potency,[7],inactive
same,Potency,[8],inactive
same,outcome,[9],inactive
same,Potency,[10],inactive
same,Potency,[11],inactive
same,Potency,[12],inactive
same,Potency,[13],inactive
same,Potency,[14],inactive
same,Potency,[15],inactive
same,Potency,[16],inactive
same,Potency,Aromatase (Homo sapiens),inactive
same,Potency,[17],inactive
same,Potency,[18],inactive
same,Potency,[19],inactive
O=C(OCCN1CCCCC1)C(O)(c1ccccc1)c1ccccc1,Potency,[1],inactive
same,Potency,[2],inactive
same,Potency,[3],inactive
same,Potency,[4],inactive
same,outcome,[5],inactive
same,Potency,[6],inactive
same,Potency,[7],inactive
same,Potency,[8],inactive
same,outcome,[9],inactive
same,Potency,[10],inactive
same,Potency,[11],inactive
same,Potency,[12],inactive
same,Potency,[13],inactive
same,Potency,[14],inactive
same,Potency,[15],inactive
same,Potency,[16],inactive
same,Potency,Aromatase (Homo sapiens),inactive
same,Potency,[17],inactive
same,Potency,[18],inactive
same,Potency,[19],inactive
CC1(C)[C@H](C=C(Cl)Cl)[C@H]1C(=O)OCc1c(F)c(F)cc(F)c1F,Potency,[1],inactive
same,Potency,[2],inactive
same,Potency,[3],inactive
same,Potency,[4],inactive
same,outcome,[5],inactive
same,Potency,[6],inactive
same,Potency,[7],inactive
same,Potency,[8],inactive
same,outcome,[9],inactive
same,Potency,[10],inactive
same,Potency,[11],inactive
same,Potency,[12],inactive
same,Potency,[13],inactive
same,Potency,[14],inactive
same,Potency,[15],inactive
same,Potency,[16],inactive
same,Potency,Aromatase (Homo sapiens),inactive
same,Potency,[17],inactive
same,Potency,[18],inactive
same,Potency,[19],inactive
C[C@]12CC[C@H]3[C@@H](CCC4=C(Cl)C(=O)CC[C@@]43C)[C@@H]1CC[C@@H]2O,Potency,[1],inactive
same,Potency,[2],inactive
same,Potency,[3],inactive
same,Potency,[4],inactive
same,outcome,[5],inactive
same,Potency,[6],inactive
same,Potency,[7],inactive
same,Potency,[8],inactive
same,outcome,[9],inactive
same,Potency,[10],inactive
same,Potency,[11],inactive
same,Potency,[12],16.8 µM (active)
same,Potency,[13],inactive
same,Potency,[14],inactive
same,Potency,[15],inactive
same,Potency,[16],inactive
same,Potency,Aromatase (Homo sapiens),inactive
same,Potency,[17],inactive
same,Potency,[18],inactive
same,Potency,[19],inactive
O[C@H]1[C@H]2[C@H](O)CCCN2C[C@H]1O,Potency,[1],inactive
same,Potency,[2],inactive
same,Potency,[3],inactive
same,Potency,[4],inactive
same,outcome,[5],inactive
same,Potency,[6],inactive
same,Potency,[7],inactive
same,Potency,[8],inactive
same,outcome,[9],inactive
same,Potency,[10],inactive
same,Potency,[11],inactive
same,Potency,[12],inactive
same,Potency,[13],inactive
same,Potency,[14],inactive
same,Potency,[15],inactive
same,Potency,Aromatase (Homo sapiens),inactive
same,Potency,[17],inactive
same,Potency,[18],inactive
same,Potency,[19],inactive
CCCSc1cc(OC)c(CCN)cc1OC,Potency,[2],inactive
same,Potency,[4],inactive
same,outcome,[5],inactive
same,Potency,[6],inactive
same,Potency,[7],inactive
same,Potency,[8],inactive
same,outcome,[9],inactive
same,Potency,[10],inactive
same,Potency,[11],inactive
same,Potency,[12],0.183 µM (active)
same,Potency,[13],inactive
same,Potency,[15],inactive
same,Potency,Aromatase (Homo sapiens),32.5 µM (active)
same,Potency,[18],32.5 µM (active)
same,Potency,[19],inactive
C[C@@H]1[C@@H]2Cc3ccc(O)cc3[C@@]1(C)CCN2CC1CC1,Potency,[1],inactive
same,Potency,[2],inactive
same,Potency,[3],inactive
same,Potency,[4],inactive
same,outcome,[5],inactive
same,Potency,[6],inactive
same,Potency,[7],inactive
same,Potency,[8],inactive
same,outcome,[9],inactive
same,Potency,[10],inactive
same,Potency,[11],inactive
same,Potency,[12],inactive
same,Potency,[13],inactive
same,Potency,[14],inactive
same,Potency,[15],inactive
same,Potency,[16],inactive
same,Potency,Aromatase (Homo sapiens),inactive
same,Potency,[17],inactive
same,Potency,[18],inactive
same,PLD induction,[19],5.17% [at 7.66 µM]
NC1=NC(=O)N2CC12 (stereo not given),Potency,[1],inactive
same,Potency,[2],inactive
same,Potency,[3],inactive
same,Potency,[4],inactive
same,outcome,[5],inactive
same,Potency,[6],inactive
same,Potency,[7],inactive
same,Potency,[8],inactive
same,outcome,[9],inactive
same,Potency,[10],inactive
same,Potency,[11],inactive
same,Potency,[12],inactive
same,Potency,[13],inactive
same,Potency,[14],inactive
same,Potency,[15],inactive
same,Potency,[16],inactive
same,Potency,Aromatase (Homo sapiens),inactive
same,Potency,[17],inactive
same,Potency,[18],inactive
same,Potency,[19],inactive
